Laboratory results taken from the supplement of paper PMC10849652.
About 8,800 targets were measured; listed, in parts, are those with a hit and a random draw of the rest. About 0.5% of all pairs of compound and target were hits.

Assays:
Assay in all cases: log2 fold change, soluble protein after heating vs DMSO (PISA); higher = thermal stabilisation; K562 lysate, 10 uM; active = over 0.2 and 3.5 SD of the protein, either way, in both replicates (recomputed)
erlotinib = compound: C#Cc1cccc(Nc2ncnc3cc(OCCOC)c(OCCOC)cc23)c1 [erlotinib]
Method in brief: (§1)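 K562 pellets were dounce-homogenised in PBS pH 7.4 containing 1 mM MgCl2, and the crude extract, at 1 mg/mL protein, was exposed to 10 μM compound for 30 min. Aliquots were heated for 3 min across 48°C-58°C, pooled, brought to 0.5% NP-40 at 4°C and spun at 21,000xg for 90 min, with the supernatant taken as soluble protein. TMTpro 16plex LC-MS/MS with equalised channel sums quantified that protein. Values are log-two fold changes in thermal stability relative to solvent controls, taken from duplicates.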

[1] = compound: C/C(=N\NC(=O)C1=CC(=CC=C1)S(=O)(=O)N2CCOCC2)/C3=C(C=CC(=C3)Cl)O
Method in brief: as §1

[2] = compound: C1=CC(=CC=C1C2=NC3=C(N2)C=C(C=C3)C(=O)N)OC4=CC=C(C=C4)Cl
Method in brief: as §1

[3] = compound: C1=CC2=C(C=CC(=C2)/C=C\3/C(=O)NC(=NCC4=CC=CS4)S3)N=C1
Method in brief: as §1

[4] = compound: C1=CC2=NC=CN=C2C=C1/C=C/3\C(=O)NC(=O)S3
Method in brief: as §1

[5] = compound: C1=CC=C(C=C1)C2=NC(=C(N2)C3=CC=NC=C3)C4=CC(=C(C=C4)Cl)O
Method in brief: as §1

[6] = compound: C1=CC=C2C(=C1)C3=NNC4=CC=CC(=C43)C2=O
Method in brief: as §1

[7] = compound: C1CCN(C1)C(=O)NC2=CC=CC(=C2)NC3=NC=C(C(=N3)NCCC4=CN=CN4)Br
Method in brief: as §1

[8] = compound: C1CN(CCC1(CC2=CC=C(C=C2)Cl)N)C3=NC=NC4=C3C=CN4
Method in brief: as §1

IRAK-1-4 Inhibitor I = compound: C1COCCN1CCN2C3=CC=CC=C3N=C2NC(=O)C4=CC(=CC=C4)[N+](=O)[O-] [IRAK-1-4 Inhibitor I]
Method in brief: as §1

Measured: log2 fold change

NFAT5 isoform 5 (UniProt O94916)
inactive: erlotinib -0.06 | [1] -0.012 | [2] 0.016 | [3] -0.036 | [4] 0.049 | [5] -0.008 | [6] -0.012 | [7] -0.006 | [8] 0.02 | IRAK-1-4 Inhibitor I 0.047

ORC2 (UniProt Q13416)
inactive: erlotinib -0.004 | [1] -0.006 | [2] -0.006 | [3] 0.009 | [4] 0.015 | [5] 0.006 | [6] -0.022 | [7] 0 | [8] -0.024 | IRAK-1-4 Inhibitor I -0.034

NR2C2 isoform 2 (UniProt P49116)
inactive: erlotinib 0.006 | [1] 0.135 | [2] -0.014 | [3] 0.134 | [4] -0.012 | [5] 0.064 | [6] -0.035 | [7] 0.061 | [8] -0.041 | IRAK-1-4 Inhibitor I -0.019

OAT (UniProt P04181)
inactive: erlotinib -0.006 | [1] -0.074 | [2] -0.04 | [3] 0.023 | [4] 0.007 | [5] -0.017 | [6] -0.038 | [7] -0.033 | [8] 0.008 | IRAK-1-4 Inhibitor I 0.018

NCAPD3 (UniProt P42695)
inactive: erlotinib 0.023 | [1] 0.021 | [2] -0.012 | [3] 0.006 | [4] -0.003 | [5] 0.012 | [6] -0.043 | [7] -0.004 | [8] 0.042 | IRAK-1-4 Inhibitor I 0.03

NUB1 (UniProt Q9Y5A7)
inactive: erlotinib 0.049 | [1] 0.055 | [2] -0.003 | [3] -0.015 | [4] 0.002 | [5] 0.054 | [6] 0.023 | [7] -0.022 | [8] -0.023 | IRAK-1-4 Inhibitor I -0.02

PBK (UniProt Q96KB5)
inactive: erlotinib 0.012 | [1] 0.026 | [2] -0.044 | [3] 0.014 | [4] -0.014 | [5] 0.008 | [6] -0.001 | [7] -0.007 | [8] -0.011 | IRAK-1-4 Inhibitor I -0.007

NFATC2 (UniProt Q13469)
inactive: erlotinib 0.002 | [1] 0.067 | [2] 0.014 | [3] 0.032 | [4] -0.016 | [5] 0.002 | [6] -0.144 | [7] -0.018 | [8] -0.049 | IRAK-1-4 Inhibitor I 0.033

OSBPL6 isoform 5 (UniProt Q9BZF3)
Chain of UniProt Q9BZF3 (Q9BZF3 whole entry, looked up): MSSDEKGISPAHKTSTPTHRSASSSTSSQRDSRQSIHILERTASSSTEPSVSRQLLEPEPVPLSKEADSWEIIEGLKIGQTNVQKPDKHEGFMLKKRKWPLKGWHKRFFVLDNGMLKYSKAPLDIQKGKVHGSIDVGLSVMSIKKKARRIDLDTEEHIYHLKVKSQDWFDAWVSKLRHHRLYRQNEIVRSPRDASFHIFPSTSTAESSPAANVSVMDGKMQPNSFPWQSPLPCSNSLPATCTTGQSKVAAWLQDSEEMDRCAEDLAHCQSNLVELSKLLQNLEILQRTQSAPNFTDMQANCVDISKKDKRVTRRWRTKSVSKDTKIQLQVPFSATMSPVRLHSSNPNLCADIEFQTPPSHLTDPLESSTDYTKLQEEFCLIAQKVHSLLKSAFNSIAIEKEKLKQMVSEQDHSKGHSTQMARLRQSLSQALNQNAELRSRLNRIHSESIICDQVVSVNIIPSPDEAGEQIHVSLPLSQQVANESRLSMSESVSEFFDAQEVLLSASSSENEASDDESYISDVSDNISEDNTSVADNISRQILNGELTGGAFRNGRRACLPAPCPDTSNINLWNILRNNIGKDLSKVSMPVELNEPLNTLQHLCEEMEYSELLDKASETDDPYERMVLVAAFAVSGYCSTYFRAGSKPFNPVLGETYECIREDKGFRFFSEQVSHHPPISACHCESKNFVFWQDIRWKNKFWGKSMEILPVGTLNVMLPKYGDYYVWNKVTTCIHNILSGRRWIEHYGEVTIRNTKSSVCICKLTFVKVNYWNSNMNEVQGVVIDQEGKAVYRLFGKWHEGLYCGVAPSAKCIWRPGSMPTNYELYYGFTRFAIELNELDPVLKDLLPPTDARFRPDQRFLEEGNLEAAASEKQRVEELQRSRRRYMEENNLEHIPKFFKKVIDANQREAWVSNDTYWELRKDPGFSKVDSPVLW
inactive: erlotinib 0.182 | [2] 0.09 | [3] -0.006 | [4] -0.012 | [5] 0.257 | [6] 0.107 | [7] -0.029 | [8] -0.015 | IRAK-1-4 Inhibitor I -0.08
active: [1] 0.398

MTMR6 (UniProt Q9Y217)
Chain of UniProt Q9Y217 (Q9Y217 whole entry, looked up): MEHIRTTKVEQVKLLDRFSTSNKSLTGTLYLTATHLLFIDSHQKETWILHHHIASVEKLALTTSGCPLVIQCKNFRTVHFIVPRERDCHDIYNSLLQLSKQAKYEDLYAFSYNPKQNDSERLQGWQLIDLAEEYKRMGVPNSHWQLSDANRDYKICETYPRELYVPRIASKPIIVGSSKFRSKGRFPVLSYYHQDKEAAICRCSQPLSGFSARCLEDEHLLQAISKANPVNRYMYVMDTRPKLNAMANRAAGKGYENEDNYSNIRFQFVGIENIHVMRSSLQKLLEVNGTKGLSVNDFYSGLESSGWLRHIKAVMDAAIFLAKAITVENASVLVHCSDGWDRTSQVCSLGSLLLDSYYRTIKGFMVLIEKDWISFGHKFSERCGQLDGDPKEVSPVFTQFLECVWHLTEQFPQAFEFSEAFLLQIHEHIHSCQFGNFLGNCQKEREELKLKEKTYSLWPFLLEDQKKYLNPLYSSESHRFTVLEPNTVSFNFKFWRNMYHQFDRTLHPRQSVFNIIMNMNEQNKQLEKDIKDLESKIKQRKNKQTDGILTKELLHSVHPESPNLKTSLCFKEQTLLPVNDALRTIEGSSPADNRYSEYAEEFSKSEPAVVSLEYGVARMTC
inactive: erlotinib 0.01 | [1] 0.044 | [2] 0.002 | [3] -0.008 | [4] -0.004 | [5] -0.009 | [6] -0.052 | [7] -0.013 | [8] 0.015 | IRAK-1-4 Inhibitor I -0.013

MYO1D (UniProt O94832)
Chain of UniProt O94832 (O94832 whole entry, looked up): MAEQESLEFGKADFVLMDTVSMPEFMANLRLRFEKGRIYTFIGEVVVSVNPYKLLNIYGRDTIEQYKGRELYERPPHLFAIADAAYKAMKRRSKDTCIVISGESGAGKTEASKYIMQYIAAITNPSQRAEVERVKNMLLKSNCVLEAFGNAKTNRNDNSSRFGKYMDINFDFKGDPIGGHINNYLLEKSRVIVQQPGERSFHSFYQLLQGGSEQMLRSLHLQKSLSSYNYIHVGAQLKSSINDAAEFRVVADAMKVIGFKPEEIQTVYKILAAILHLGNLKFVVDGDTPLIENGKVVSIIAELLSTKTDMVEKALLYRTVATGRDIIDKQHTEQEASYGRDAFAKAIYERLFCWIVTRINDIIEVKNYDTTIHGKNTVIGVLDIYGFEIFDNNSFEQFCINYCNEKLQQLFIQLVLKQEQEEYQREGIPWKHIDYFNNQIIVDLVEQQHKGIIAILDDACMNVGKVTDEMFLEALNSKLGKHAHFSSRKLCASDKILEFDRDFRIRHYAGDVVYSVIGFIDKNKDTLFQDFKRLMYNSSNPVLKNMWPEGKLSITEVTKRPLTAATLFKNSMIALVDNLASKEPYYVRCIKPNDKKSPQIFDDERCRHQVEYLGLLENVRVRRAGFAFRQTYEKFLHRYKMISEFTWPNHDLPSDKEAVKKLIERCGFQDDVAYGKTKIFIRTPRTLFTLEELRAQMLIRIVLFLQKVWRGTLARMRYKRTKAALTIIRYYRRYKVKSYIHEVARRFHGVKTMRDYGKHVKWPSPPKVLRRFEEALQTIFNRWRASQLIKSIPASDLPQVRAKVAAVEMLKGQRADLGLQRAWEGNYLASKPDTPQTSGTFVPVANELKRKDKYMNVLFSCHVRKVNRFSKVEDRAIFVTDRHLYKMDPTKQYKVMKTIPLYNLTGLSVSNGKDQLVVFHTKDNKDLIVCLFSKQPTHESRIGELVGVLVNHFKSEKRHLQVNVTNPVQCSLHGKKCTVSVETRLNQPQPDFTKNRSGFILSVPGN
inactive: erlotinib 0.01 | [1] -0.064 | [2] -0.022 | [3] 0.004 | [4] 0.006 | [5] 0.01 | [6] -0.083 | [7] 0.015 | [8] 0.031 | IRAK-1-4 Inhibitor I -0.027

PAFAH1B3 (UniProt Q15102)
inactive: erlotinib 0.037 | [1] 0.032 | [2] -0.017 | [3] -0.017 | [4] 0.022 | [5] -0.009 | [6] 0.005 | [7] 0.025 | [8] 0.027 | IRAK-1-4 Inhibitor I 0.005

NDUFS1 isoform 2 (UniProt P28331)
inactive: erlotinib -0.006 | [1] 0.033 | [2] -0.045 | [3] 0.025 | [4] 0.027 | [5] -0.033 | [6] -0.027 | [7] -0.052 | [8] 0.006 | IRAK-1-4 Inhibitor I 0.006

NUDT5 (UniProt Q9UKK9)
inactive: erlotinib -0.013 | [1] -0.051 | [2] 0.046 | [3] 0.027 | [4] -0.001 | [5] -0.002 | [6] -0.023 | [7] -0.026 | [8] 0.014 | IRAK-1-4 Inhibitor I 0.005

NDC1 (UniProt Q9BTX1)
Chain of UniProt Q9BTX1 (Q9BTX1 whole entry, looked up): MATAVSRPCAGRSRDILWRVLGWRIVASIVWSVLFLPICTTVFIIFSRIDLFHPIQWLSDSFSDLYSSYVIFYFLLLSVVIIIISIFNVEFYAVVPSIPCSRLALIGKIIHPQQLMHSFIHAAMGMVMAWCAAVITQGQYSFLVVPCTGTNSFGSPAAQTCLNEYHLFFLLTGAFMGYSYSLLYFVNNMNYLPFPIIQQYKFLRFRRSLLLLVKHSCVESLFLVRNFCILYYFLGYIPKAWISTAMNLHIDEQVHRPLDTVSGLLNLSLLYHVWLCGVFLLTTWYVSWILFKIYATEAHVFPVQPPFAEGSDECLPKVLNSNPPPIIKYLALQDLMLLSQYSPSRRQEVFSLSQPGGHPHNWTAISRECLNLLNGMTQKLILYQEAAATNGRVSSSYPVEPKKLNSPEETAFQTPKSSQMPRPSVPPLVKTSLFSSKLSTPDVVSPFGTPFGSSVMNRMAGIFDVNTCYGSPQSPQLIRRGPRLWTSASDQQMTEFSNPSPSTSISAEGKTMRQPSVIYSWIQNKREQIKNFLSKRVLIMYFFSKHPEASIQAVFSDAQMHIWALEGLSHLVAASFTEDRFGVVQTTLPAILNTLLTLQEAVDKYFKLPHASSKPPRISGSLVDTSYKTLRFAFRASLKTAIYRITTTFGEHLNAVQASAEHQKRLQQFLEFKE
inactive: erlotinib -0.002 | [1] 0.015 | [2] 0.026 | [3] 0.047 | [4] 0.031 | [5] -0.005 | [6] -0.077 | [7] 0.013 | [8] 0.024 | IRAK-1-4 Inhibitor I 0.026

MSH2 (UniProt P43246)
inactive: erlotinib 0.003 | [1] 0.018 | [2] -0.028 | [3] 0.028 | [4] 0.013 | [5] 0.017 | [6] -0.019 | [7] -0.01 | [8] 0.012 | IRAK-1-4 Inhibitor I -0.009

MTHFD1L (UniProt B7ZM99)
inactive: erlotinib 0.026 | [1] -0.001 | [2] 0 | [3] -0.007 | [4] 0.033 | [5] -0.006 | [6] -0.057 | [7] -0.004 | [8] 0.002 | IRAK-1-4 Inhibitor I -0.013

MRPL58 (UniProt Q14197)
inactive: erlotinib 0.025 | [1] -0.005 | [2] 0.054 | [3] -0.003 | [4] 0.01 | [5] -0.002 | [6] -0.025 | [7] -0.078 | [8] 0.043 | IRAK-1-4 Inhibitor I -0.012

OSBP2 (UniProt Q969R2)
inactive: erlotinib -0.019 | [1] -0.254 | [2] 0.08 | [3] 0.032 | [4] -0.039 | [5] -0.077 | [6] -0.075 | [7] 0.037 | [8] -0.01 | IRAK-1-4 Inhibitor I -0.061

MRPL53 (UniProt Q96EL3)
inactive: erlotinib -0.036 | [1] -0.103 | [2] 0.042 | [3] 0.014 | [4] -0.004 | [5] -0.015 | [6] -0.049 | [7] -0.07 | [8] 0.096 | IRAK-1-4 Inhibitor I 0.026

MT-ATP8 (UniProt P03928)
inactive: erlotinib 0.069 | [1] 0.006 | [2] -0.006 | [3] -0.041 | [4] 0.103 | [5] -0.103 | [6] -0.062 | [7] 0.116 | [8] 0.068 | IRAK-1-4 Inhibitor I 0.033

NNMT (UniProt P40261)
inactive: erlotinib -0.015 | [1] 0.003 | [2] 0.045 | [3] -0.001 | [4] -0.003 | [5] 0.032 | [6] -0.019 | [7] -0.002 | [8] -0.006 | IRAK-1-4 Inhibitor I -0.024

MYCBP (UniProt Q99417)
Chain of UniProt Q99417 (Q99417 whole entry, looked up): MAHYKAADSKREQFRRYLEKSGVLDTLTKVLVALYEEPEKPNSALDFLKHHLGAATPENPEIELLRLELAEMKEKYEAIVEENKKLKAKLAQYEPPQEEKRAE
inactive: erlotinib 0.007 | [1] -0.001 | [2] 0.011 | [3] 0.007 | [4] 0 | [5] 0.019 | [6] 0 | [7] 0.024 | [8] 0.076 | IRAK-1-4 Inhibitor I 0.04

NIFK (UniProt Q9BYG3)
Chain of UniProt Q9BYG3 (Q9BYG3 whole entry, looked up): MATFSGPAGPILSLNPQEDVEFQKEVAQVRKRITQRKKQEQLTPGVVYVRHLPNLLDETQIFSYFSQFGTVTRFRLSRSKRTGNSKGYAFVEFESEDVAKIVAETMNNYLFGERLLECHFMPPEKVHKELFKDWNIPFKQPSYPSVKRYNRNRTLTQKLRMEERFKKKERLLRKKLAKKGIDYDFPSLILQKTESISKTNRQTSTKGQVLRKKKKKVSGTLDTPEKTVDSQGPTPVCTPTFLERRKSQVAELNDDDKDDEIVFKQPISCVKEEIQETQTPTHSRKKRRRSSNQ
inactive: erlotinib 0 | [1] -0.05 | [2] -0.01 | [3] -0.009 | [4] 0.032 | [5] 0.038 | [6] 0.01 | [7] -0.02 | [8] -0.005 | IRAK-1-4 Inhibitor I -0.042

NNT (UniProt Q13423)
inactive: erlotinib -0.027 | [1] 0.013 | [2] -0.014 | [3] -0.012 | [4] -0.006 | [5] -0.008 | [6] -0.033 | [7] 0 | [8] 0.031 | IRAK-1-4 Inhibitor I -0.026

OSGEP (UniProt Q9NPF4)
inactive: erlotinib 0.012 | [1] -0.002 | [2] 0.041 | [3] -0.148 | [5] 0.008 | [6] -0.058 | [7] 0.009 | [8] -0.028 | IRAK-1-4 Inhibitor I -0.022
active: [4] -0.236

OGFR (UniProt Q9NZT2)
inactive: erlotinib 0.023 | [1] 0.023 | [2] 0.018 | [3] -0.015 | [4] -0.012 | [5] -0.011 | [6] -0.027 | [7] -0.01 | [8] 0.038 | IRAK-1-4 Inhibitor I -0.012

NOSTRIN (UniProt Q8IVI9)
inactive: erlotinib -0.031 | [1] 0.032 | [2] 0.132 | [3] 0.072 | [4] -0.008 | [5] -0.013 | [6] 0.07 | [7] -0.055 | [8] -0.065 | IRAK-1-4 Inhibitor I 0.001

NUDT4 (UniProt Q9NZJ9)
inactive: erlotinib -0.043 | [1] 0.233 | [2] -0.022 | [3] 0.07 | [4] -0.055 | [5] -0.009 | [6] 0.039 | [7] 0.059 | [8] 0.026 | IRAK-1-4 Inhibitor I -0.026

NUP160 (UniProt Q12769)
Chain of UniProt Q12769 (Q12769 whole entry, looked up): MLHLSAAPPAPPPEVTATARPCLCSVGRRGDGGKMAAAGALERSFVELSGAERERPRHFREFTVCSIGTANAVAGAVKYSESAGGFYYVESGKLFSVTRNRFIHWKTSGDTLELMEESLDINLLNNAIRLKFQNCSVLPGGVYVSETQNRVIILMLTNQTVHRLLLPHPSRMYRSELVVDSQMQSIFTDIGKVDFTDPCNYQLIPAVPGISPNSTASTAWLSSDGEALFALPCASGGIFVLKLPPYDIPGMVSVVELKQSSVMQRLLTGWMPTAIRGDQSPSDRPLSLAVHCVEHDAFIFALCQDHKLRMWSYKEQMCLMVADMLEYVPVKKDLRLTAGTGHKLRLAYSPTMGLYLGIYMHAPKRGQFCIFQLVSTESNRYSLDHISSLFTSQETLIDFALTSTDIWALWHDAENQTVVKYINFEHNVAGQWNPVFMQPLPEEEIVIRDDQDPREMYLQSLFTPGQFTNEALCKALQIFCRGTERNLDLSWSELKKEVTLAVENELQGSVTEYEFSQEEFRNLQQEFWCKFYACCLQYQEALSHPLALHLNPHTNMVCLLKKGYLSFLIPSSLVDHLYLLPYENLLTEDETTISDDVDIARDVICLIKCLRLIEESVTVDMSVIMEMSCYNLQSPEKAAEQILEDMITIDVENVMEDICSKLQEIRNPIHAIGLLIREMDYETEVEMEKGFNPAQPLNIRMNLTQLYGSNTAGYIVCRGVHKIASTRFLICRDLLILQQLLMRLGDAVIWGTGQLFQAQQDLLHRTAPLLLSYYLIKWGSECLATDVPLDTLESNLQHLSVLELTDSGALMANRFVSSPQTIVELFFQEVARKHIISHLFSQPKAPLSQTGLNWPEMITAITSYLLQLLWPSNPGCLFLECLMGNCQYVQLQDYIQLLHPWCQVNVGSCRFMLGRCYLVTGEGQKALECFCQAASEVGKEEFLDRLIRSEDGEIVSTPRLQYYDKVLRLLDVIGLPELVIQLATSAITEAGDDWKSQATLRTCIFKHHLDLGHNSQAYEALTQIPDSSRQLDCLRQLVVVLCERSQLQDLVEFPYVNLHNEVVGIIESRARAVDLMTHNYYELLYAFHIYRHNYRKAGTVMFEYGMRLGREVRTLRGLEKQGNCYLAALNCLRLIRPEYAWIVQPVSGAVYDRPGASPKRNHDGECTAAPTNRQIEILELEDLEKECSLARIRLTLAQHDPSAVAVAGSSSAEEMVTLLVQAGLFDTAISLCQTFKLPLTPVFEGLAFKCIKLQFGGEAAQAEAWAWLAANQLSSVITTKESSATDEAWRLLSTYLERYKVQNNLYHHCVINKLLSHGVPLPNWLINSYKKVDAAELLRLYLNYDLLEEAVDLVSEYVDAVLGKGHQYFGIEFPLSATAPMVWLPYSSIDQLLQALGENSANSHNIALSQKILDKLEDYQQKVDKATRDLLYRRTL
inactive: erlotinib 0.038 | [1] 0.041 | [2] -0.033 | [3] -0.006 | [4] 0.038 | [5] -0.012 | [6] -0.075 | [7] -0.029 | [8] 0.015 | IRAK-1-4 Inhibitor I -0.013
